For 9 compounds, growth inhibition results are on record in PubChem BioAssay (NCI).

The structures appear in SMILES notation. Several values for one entry are separate records, joined by “and”; a condition that tells them apart may be missing. Equal values may be shown once. Compounds without any hit were thinned out: in the full panel of roughly 79,000, 15% have a hit. A number with no mark means an inactive call. Activity calls are given as the source filed them. No stated cut-off is given here; in the data, active means growth inhibition above about 70%; inactive means the rest.

Assay [1] in a line: NCI Yeast Anticancer Drug Screen. Data for the rad50 strain (AID 155).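 Further: 0% = growth of vehicle-only cultures of the same strain.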 Particulars: S. cerevisiae rad50 strain growth inhibition, active compounds read high. The procedure, abridged:
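Inhibition values express reduced yeast growth in compound-treated cultures relative to vehicle-treated controls.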

The nature of assay [2]: NCI Yeast Anticancer Drug Screen. Data for the mec2-1 strain (AID 157). Conditions: S. cerevisiae mec2-1 strain, active compounds read high. The method, boiled down:
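Using mec2-1 yeast: add compound, measure growth, express inhibition versus vehicle-treated cultures.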

Assay [3] is described as follows: NCI Yeast Anticancer Drug Screen. Data for the sgs1 mgt1 strain (AID 161).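 Further: 0% = growth of cultures given vehicle only.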 Conditions: S. cerevisiae sgs1 mgt1 strain, active compounds read high. The procedure, abridged: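 Percent growth inhibition was derived by comparing compound-exposed mutant yeast with vehicle-exposed cultures. The strain carries alterations in DNA damage repair.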
Assay [4] can be described thus: NCI Yeast Anticancer Drug Screen. Data for the cln2 rad14 strain (AID 165).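 Further: 0% = growth equal to vehicle treated cultures.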 Conditions: S. cerevisiae cln2 rad14 strain, active compounds read high. The procedure, abridged:
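Yeast strain cln2 rad14, bearing defects in cell cycle control and DNA repair, serves as the test system; values reflect growth inhibition compared with vehicle.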

Assay [5] in a line: NCI Yeast Anticancer Drug Screen. Data for the bub3 strain (AID 167). Particulars: S. cerevisiae bub3 mutant strain, active compounds read high. The method, boiled down: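 Steps: expose the mutant yeast strain to compound; grow alongside vehicle-treated cultures; measure growth; express inhibition against the vehicle cultures.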
Assay [6] in a line: NCI Yeast Anticancer Drug Screen. Data for the mlh1 rad18 strain (AID 175). Conditions: S. cerevisiae mlh1 rad18 strain growth inhibition, active compounds read high. The procedure, abridged:
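Steps: expose repair-defective yeast to compound; measure growth; express inhibition against vehicle-treated controls.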

Where [7] appears, read: at 5.0 µM (retest, dose inferred, filed as 0.5).
Setting [8] is: at 50.0 µM (retest, dose inferred, filed as 5.0).

Take `OCC(O)C(O)C(O)C(O)CNCC(O)C(O)C(O)C(O)CO` (centres undefined): the growth inhibition in assay [1] (at 50.0 µM) was 5.3% and 10.1% and 19.6%; in assay [2] (at 50.0 µM), 15% and 17.2% and 10.3%; in assay [3] (at 50.0 µM), 12.8% and 14.3% and -2.5%; in assay [4] (at 50.0 µM) it was -6.2% and -7.7% and -3.1%; in assay [5] (at 50.0 µM) it was 13% and 14.2% and 3.75%; in assay [6] (at 50.0 µM), 17.4% and 21% and 20.8%.
For `CSc1ccccc1C(=O)O`, the growth inhibition in assay [1] (at 50.0 µM) is -0.25% and -1.5% and -11%; in assay [2] (at 50.0 µM), -1.9% and -7.55% and 25.9%; in assay [3] (at 50.0 µM), -10.4% and -1.2% and 31.2%; in assay [4] (at 50.0 µM), -32.9% and -15.8% and 17.3%; in assay [5] (at 50.0 µM), -30.5% and -6.5% and -34%; in assay [6] (at 50.0 µM), -7.45% and -1.95% and -8.9%.
On to `CCN(CC)CC(O)c1ccnc2c(O)cccc12` (centres undefined), for which the growth inhibition in assay [1] (setting [7]) is 3%; in assay [1] (setting [8]), 40%; in assay [1] (at 50.0 µM), 80.2% (active); in assay [2] (setting [7]), 4%; in assay [2] (setting [8]), 40%; in assay [2] (at 50.0 µM) it was 20.6%. The growth inhibition is -2% in assay [3] (setting [7]); 33% in assay [3] (setting [8]); 71.7% (active) in assay [3] (at 50.0 µM); 32% in assay [4] (setting [8]); 11.9% in assay [4] (at 50.0 µM); -6% in assay [5] (setting [7]). For the same compound, the growth inhibition in assay [5] (setting [8]) is 42%; in assay [5] (at 50.0 µM), 0.1%; in assay [6] (setting [7]), 1%; in assay [6] (setting [8]), 20%; in assay [6] (at 50.0 µM), 51.9%.
In the case of `CCCN1CN(C(C(=O)N[C@@H]2C(=O)N3C(C(=O)O)=C(C)CSC23)c2ccccc2)CSC1=S` (some centres undefined), the growth inhibition was -19% in assay [1] (setting [7]); 11% in assay [1] (setting [8]); 33.7% in assay [1] (at 50.0 µM); -11% in assay [2] (setting [7]); 1% in assay [2] (setting [8]); -32.4% in assay [2] (at 50.0 µM). The growth inhibition in assay [3] (setting [7]) was -21%; in assay [3] (setting [8]), -10%; in assay [3] (at 50.0 µM), -3.25%; in assay [5] (setting [7]), -10%; in assay [5] (setting [8]) it was -1%; in assay [5] (at 50.0 µM), -38.4%. Further, the growth inhibition in assay [6] (setting [7]) is -13%; in assay [6] (setting [8]), -12%; in assay [6] (at 50.0 µM), 1.5%.
`COc1ccc(NNC(=O)c2ccccc2)cc1`: the growth inhibition in assay [1] (setting [7]) is 29%; in assay [1] (setting [8]), 97% (active); in assay [1] (at 50.0 µM), 96.3% (active); in assay [2] (setting [7]) it was 9%; in assay [2] (setting [8]), 95% (active); in assay [2] (at 50.0 µM), 97.5% (active). In addition, the growth inhibition in assay [3] (setting [7]) is 13%; in assay [3] (setting [8]), 98% (active); in assay [3] (at 50.0 µM), 96.3% (active); in assay [5] (setting [7]), -9%; in assay [5] (setting [8]), 98% (active); in assay [5] (at 50.0 µM) it was 98.2% (active). Also, the growth inhibition in assay [6] (setting [7]) was 13%; in assay [6] (setting [8]) it was 98% (active); in assay [6] (at 50.0 µM) it was 97.7% (active).
For `Oc1cccc2ccc(SSc3ccc4cccc(O)c4n3)nc12`, the growth inhibition in assay [1] (setting [7]) was 99% (active); in assay [1] (setting [8]), 95% (active); in assay [1] (at 50.0 µM), 92.2% (active); in assay [2] (setting [7]), 100% (active); in assay [2] (setting [8]), 95% (active); in assay [2] (at 50.0 µM), 95.7% (active). Besides, the growth inhibition in assay [4] (setting [7]) is 85% (active); in assay [4] (setting [8]) it was 87% (active); in assay [4] (at 50.0 µM), 74.8% (active); in assay [5] (setting [7]), 96% (active); in assay [5] (setting [8]) it was 95% (active); in assay [5] (at 50.0 µM), 90.5% (active). Besides, the growth inhibition is 93% (active) in assay [6] (setting [7]), 93% (active) in assay [6] (setting [8]) and 93.3% (active) in assay [6] (at 50.0 µM).
For `CCC1(CC)COC(C)(C(=O)O)OC1`, the growth inhibition in assay [1] (setting [7]) is -155%; in assay [1] (setting [8]), -176%; in assay [1] (at 50.0 µM) it was 56.9%; in assay [2] (setting [7]), -50%; in assay [2] (setting [8]), -62%; in assay [2] (at 50.0 µM), 11.1%. In addition, the growth inhibition in assay [4] (setting [7]) is -51%; in assay [4] (setting [8]), -77%; in assay [4] (at 50.0 µM), -41.4%; in assay [5] (setting [7]) it was -65%; in assay [5] (setting [8]), -71%; in assay [5] (at 50.0 µM), 6.2%. Besides, the growth inhibition in assay [6] (setting [7]) is -127%; in assay [6] (setting [8]), -168%; in assay [6] (at 50.0 µM), -6.2%.
For `CC1CCN(CCOC(=O)C(c2ccccc2)C2C=CCCC2)C1` (centres undefined), the growth inhibition was 8% in assay [1] (setting [7]); 34% in assay [1] (setting [8]); 62.9% in assay [1] (at 50.0 µM); 3% in assay [2] (setting [7]); 37% in assay [2] (setting [8]); 16.9% in assay [2] (at 50.0 µM). Besides, the growth inhibition was 7% in assay [4] (setting [7]); 37% in assay [4] (setting [8]); 41.8% in assay [4] (at 50.0 µM); 9% in assay [5] (setting [7]); 55% in assay [5] (setting [8]); 36.5% in assay [5] (at 50.0 µM). Also, the growth inhibition in assay [6] (setting [7]) was 14%; in assay [6] (setting [8]) it was 75% (active); in assay [6] (at 50.0 µM) it was 52.7%.
With `O=C(O)C1(Cc2ccc3c(c2)CCC3)Cc2cc3c(cc2C1)CCC3`, the growth inhibition in assay [1] (setting [7]) was 2%; in assay [1] (setting [8]), 2%; in assay [1] (at 50.0 µM), 82.8% (active); in assay [2] (setting [7]) it was -7%; in assay [2] (setting [8]), -7%; in assay [2] (at 50.0 µM) it was 86.1% (active). Besides, the growth inhibition in assay [4] (setting [7]) is -1%; in assay [4] (setting [8]) it was -1%; in assay [4] (at 50.0 µM), 82% (active); in assay [5] (setting [7]) it was -11%; in assay [5] (setting [8]) it was -11%; in assay [5] (at 50.0 µM), 82.2% (active). The growth inhibition in assay [6] (setting [7]) was 14%; in assay [6] (setting [8]), 14%; in assay [6] (at 50.0 µM), 80.1% (active).
